This test in a line: Acumen qHTS Assay for Inhibitors of the mTORC1 Signaling Pathway in MEF (Tsc2-/-, p53-/-) Cells: Hit Validation.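 Further: phospho-rpS6 Ser235/236 immunofluorescence normalized to propidium iodide cell count; nearly all actives have a fitted effect of over 65% in size.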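 On activity change, negative = inhibition: cells exposed to compound for 24 hours; plate controls were DMSO for no effect and 7.5 nM rapamycin control for full effect.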 The note with it: Acumen imaging; activity change, negative = inhibition: at 37.3 µM (top of the series).

Records with an inconclusive call do not appear. Activity calls are given as the source filed them. The call rests on the fitted dose curve; in most records, active means well fitted inhibition curve with a large enough effect; inconclusive means small, poorly fitted or top-dose-only effect; inactive means no such curve, though single readings can be large or run the other way.
Potency means the concentration at half of the fitted maximal effect.

As to `CCC1CCc2nc3sc(C(=O)Nc4ccc(C)cc4)c(N)c3cc2C1` (configuration not stated), the Potency was 8.26 µM (active).
`COCCCNC(=O)c1ccc(CSc2nc3cccnc3n2Cc2ccc(OC)cc2)cc1`: the activity change, negative = inhibition was 2.82%.
For the molecule `CCCCn1c(=N)n(CCOc2ccccc2OC)c2ccccc21`, the Potency is 4.65 µM (active).
Same read-out and setting: the value for `CCOc1cc(-c2nnc(SCC(=O)NCc3ccccc3)nc2-c2ccc(OC)c(OCC)c2)ccc1OC` was 2.07 µM (active).
For the molecule `Cc1ccc(S(=O)(=O)c2nnn3c2nc(NCc2cccs2)c2sccc23)cc1`, the activity change, negative = inhibition was -1.4%.
Consider `NC(=O)c1ccc(-c2nc(-c3ccc4c(c3)OCO4)c(-c3ccccn3)[nH]2)cc1`, for which the activity change, negative = inhibition was -5.7%.
In the case of `CCc1ccccc1NC(=O)CSCc1cnn(-c2ccccc2)c1-n1cccc1`, the activity change, negative = inhibition was determined as 14.7%.
Regarding `COc1ccc(-c2n[nH]c3c2C(c2ccc(O)cc2)N(c2ccc(Br)cc2)C3=O)cc1` (configuration not stated), the activity change, negative = inhibition worked out at 2.17%.
Regarding `CCS(=O)(=O)c1ncc(Cl)c(C(=O)Nc2ccccc2)n1`, the Potency is 1.31 µM (active).
For the molecule `CCn1c2ccccc2c2cc(CN3CCN(Cc4ccc(Cl)cc4)CC3)ccc21`, the Potency is 14.7 µM (active).
In the case of `CCCCOC(=O)c1ccc(NC(=O)c2ccc3c(c2)CCN3S(=O)(=O)c2ccccc2)cc1`, the activity change, negative = inhibition is -14.2%.
As to `CC(=O)Nc1ccc2nc(-c3cc(C)ccc3C)[nH]c2c1`, the activity change, negative = inhibition is -21.9%.
`COc1ccc(Nc2cc(C)nc(-n3nc(C)cc3C)n2)cc1Cl`: the Potency was 0.147 µM (active).
On to `Cc1ccccc1CN1C(=O)C(O)(CC(=O)c2ccccc2)c2cc(Cl)ccc21` (configuration not stated), for which the activity change, negative = inhibition is -65.2%.
Take `Cc1ccc(C)c(NC(=O)c2nc(S(=O)(=O)Cc3ccc(F)cc3)ncc2Cl)c1`: the activity change, negative = inhibition is -90.5%.
On to `Cc1ccc(O)c(C(CC(=O)NCC2(c3ccccc3)CCCC2)c2ccccc2)c1` (configuration not stated), for which the activity change, negative = inhibition came out at 2.09%.
Regarding `CCc1ccc(CN(Cc2ccco2)C(=O)c2cc(-c3ccc(C)c(F)c3)on2)cc1`, the activity change, negative = inhibition was -10.4%.
Regarding `Cc1cccn2c(Nc3ccccc3)c(-c3cccs3)nc12`, the activity change, negative = inhibition was 26.1%.
The same measure, in the same setting: then `Cc1cccc(-n2nnnc2S(C)(=O)=O)c1`, with -92%.
As to `COc1ccccc1N1CCN(C(=O)c2cnc(N3CCCCC3)c3ccccc23)CC1`, the Potency is 0.927 µM (active).
Turning to `Cc1c(Cl)cccc1-c1ccc(C(=O)Nc2ccc3oc(-c4cccnc4)nc3c2)o1`, the activity change, negative = inhibition was -39.9%.
Turning to `CCN1CCN(C(=O)Cn2ncc3c4ccccc4n(Cc4c(C)cc(C)cc4C)c3c2=O)CC1`, the activity change, negative = inhibition was -17.5%.
As to `COc1ccc(CCN2C(=O)c3[nH]nc(-c4ccccc4O)c3C2c2cccc(OC)c2)cc1` (configuration not stated), the Potency was 5.85 µM (active).
For `COc1ccc(OC)c(NC(=O)c2nnn(CC(=O)Nc3ccc(C(C)C)cc3)c2N)c1`, the activity change, negative = inhibition was -27.6%.
With `CC(C)c1nnc(NC(=O)c2nc(S(=O)(=O)Cc3ccccc3)ncc2Cl)s1`, the activity change, negative = inhibition is -86.2%.
For `Cc1cccc(NS(=O)(=O)c2ccc3[nH]c4c(c3c2)CCCCCC4)c1`, the Potency was 5.21 µM (active).
With `Cc1nc2nncn2c(NCc2ccc(Cl)cc2)c1C`, the Potency was 4.14 µM (active).
With `Cc1noc(/C=C/N(C)C)c1S(=O)(=O)N1CCCC(C(=O)Nc2ccc(F)cc2F)C1` (configuration not stated), the Potency is 1.85 µM (active).
Turning to `O=c1c(-c2cc(-c3ccc(F)cc3)nc3c2COc2ccc(Cl)cc2-3)coc2ccc(F)cc12`, the activity change, negative = inhibition is 7.23%.
With `Cc1nn(CC(=O)NCc2ccccc2Cl)c(=O)c2cccn12`, the activity change, negative = inhibition is 6.27%.
For the molecule `COc1ccc(S(=O)(=O)Nc2ccc3oc4c(c3c2)CCCC4)cc1`, the activity change, negative = inhibition came out at 1.17%.
`COc1cc(C(=O)n2nc(C)c(Sc3ccc(Cl)cc3)c2C)cc(OC)c1OC`: the activity change, negative = inhibition is -8.63%.
In the case of `Cc1ccc(C(=O)Nc2c(C(=O)NCc3ccc(Cl)cc3)sc3nc(C)cc(C)c23)cc1`, the activity change, negative = inhibition was -89.8%.
On the same count and under the same terms, the value for `C=CCc1c(C)nc2nc(SCC(=O)Nc3ccc(C)c(C)c3)nn2c1C` was -88.7%.
With `Cc1cccc(-n2cnc3cc(C(=O)NC4CCCCCC4)ccc32)c1`, the Potency is 18.5 µM (active).
Take `CC(C)(C)C1CCc2c(sc(NC(=O)C3c4ccccc4Oc4ccccc43)c2C(N)=O)C1` (configuration not stated): the activity change, negative = inhibition is -15.3%.
As to `Cc1ccc(-n2c(=O)c3ccc(C(=O)NCc4ccco4)cc3n(Cc3ccc(Cl)cc3)c2=O)cc1`, the Potency is 9.27 µM (active).
Take `CCN1CCOC(=O)C1CC(=O)Nc1cc(Cl)ccc1C` (configuration not stated): the activity change, negative = inhibition was -93.4%.
For the molecule `CN1CCN(C2(CNC(=O)COc3ccc(C(C)(C)C)cc3)CCCCC2)CC1`, the Potency is 14.7 µM (active).
Take `Cc1ccc(-n2ncc(C(=O)NCCCN3CCc4ccccc4C3)c2C2CCN(C(=O)OC(C)(C)C)CC2)c(C)c1`: the activity change, negative = inhibition is -11.4%.
Turning to `CCS(=O)(=O)c1ncc(Cl)c(C(=O)N2CCN(c3cccc(Cl)c3)CC2)n1`, the Potency is 1.31 µM (active).
Take `Cc1ccc(C)c(N2CCN(CCCNC(=O)c3nnc(Cc4ccc(F)cc4Cl)o3)CC2)c1`: the Potency was 10.4 µM (active).
On to `Cc1ccc(NC(=O)COc2ccc(-c3nn(C)c(=O)c4ccccc34)cc2)c(C)c1`, for which the activity change, negative = inhibition is -44.6%.
Regarding `CCN(CC)CCOC(=O)c1ccc(NC(=O)c2nn(-c3ccc(C)cc3)c(=O)c3c2c2ccccc2n3C)cc1`, the Potency is 4.14 µM (active).
For the molecule `CCCCS(=O)(=O)c1oc(-c2cccs2)nc1S(=O)(=O)c1ccc(F)cc1`, the Potency was 3.69 µM (active).
As for `CCCCS(=O)(=O)c1oc(-c2ccc(F)cc2)nc1S(=O)(=O)c1ccc(C)cc1`, the Potency was 4.65 µM (active).
For the molecule `CC(=O)Nc1ccc(NC(=O)c2nc(S(=O)(=O)Cc3ccc(F)cc3)ncc2Cl)cc1`, the Potency was 2.61 µM (active).
The same measure, in the same setting: the value for `CC(C)Cc1ccc(S(=O)(=O)N2CCC(c3ccncc3)CC2)cc1` was 4.65 µM (active).
For the molecule `CCN(C(=O)C(NS(=O)(=O)c1ccc(Br)s1)c1ccccc1)c1ccc(C)c(C)c1` (configuration not stated), the activity change, negative = inhibition was -46.3%.
With `CC(C)CS(=O)(=O)c1oc(-c2ccc(F)cc2)nc1S(=O)(=O)c1ccccc1`, the activity change, negative = inhibition was -152%.
`COCc1oc2ccc(NS(=O)(=O)c3ccc(C)cc3)cc2c1C(=O)OC`: the activity change, negative = inhibition is -61.3%.
`CCOc1ccccc1NC(=O)c1cn(C2CCCC2)c(=O)c2c1c1ccccc1n2C`: the activity change, negative = inhibition was -10.9%.
`CCCCNC(=O)CSc1c2c(nc3ccc(Cl)cc13)CCCC2`: the activity change, negative = inhibition is -28.5%.
In the case of `CCCC1=Nc2cc(C(=O)NC3CCCC3)ccc2Sc2ccc(C)cc21`, the Potency was 1.17 µM (active).
In the case of `Cc1ccc2occ(CC(=O)Nc3ccc(Cl)c(C(F)(F)F)c3)c2c1`, the activity change, negative = inhibition was -19.2%.
On to `CCC(Sc1nncn2c1cc1oc(C)cc12)C(=O)Nc1ccc(F)cc1` (configuration not stated), for which the activity change, negative = inhibition amounted to 12.3%.
Regarding `O=C(CN1C(=O)C(c2ccc(F)cc2)=NC12CCCCCC2)Nc1ccccc1Cl`, the activity change, negative = inhibition was determined as 12.4%.
As for `CCc1ccc(S(=O)(=O)c2nnn(-c3ccc(F)cc3)c2N)cc1`, the activity change, negative = inhibition is -3.55%.
Regarding `Cc1ccc(OCC(O)Cn2c(=N)n(CCN3CCCCC3)c3ccccc32)cc1` (configuration not stated), the Potency is 10.4 µM (active).
In the case of `CCN(CC)S(=O)(=O)c1ccc(NC(=O)CCc2c(C)nc3cc(-c4ccc(Cl)cc4)nn3c2C)cc1`, the activity change, negative = inhibition was -101%.
On to `CC(C)(C)OC(=O)N1CCC(c2c(C(=O)NCCN3CCC(Cc4ccccc4)CC3)cnn2-c2cccc(Cl)c2)CC1`, for which the activity change, negative = inhibition was -98.8%.
In the case of `Cc1cccc(OCc2ccc(-c3nc(C#N)c(NCCN(C)C)o3)o2)c1`, the activity change, negative = inhibition amounted to 0.2%.
Consider `Cc1cccc(CS(=O)(=O)c2ncc(Cl)c(C(=O)NCc3ccccc3)n2)c1`, for which the activity change, negative = inhibition was -111%.
With `COc1ccccc1CNC(=O)CCCn1c(=O)c2cccn2c2ccccc21`, the activity change, negative = inhibition was -1.89%.
As to `O=C(Cn1c(=O)c2cccn2c2ccccc21)NCc1ccccc1F`, the activity change, negative = inhibition stood at 18.1%.
On the same count and under the same terms, then `O=C(NCc1ccccc1)c1ccc2c(c1)N(Cc1ccccc1F)C(=O)c1ccccc1S2=O` (configuration not stated), with -33%.
As for `CCCCN(C)CCNC(=O)C1CCN(c2nc3ccc(CC)cc3s2)CC1`, the activity change, negative = inhibition is -90.7%.
`CC(C)(C)C(=O)Nc1ccc(-c2nc3ccc(NC(=O)C(C)(C)C)cc3[nH]2)cc1`: the activity change, negative = inhibition was -3.72%.
Consider `COc1ccc(-c2cc(C(F)(F)F)nc(S(C)(=O)=O)n2)cc1`, for which the activity change, negative = inhibition is -88.8%.
Same read-out and setting: then `Cc1nn(CC(=O)N2CCN(c3ccccc3F)CC2)c(=O)c2cccn12`, with 2.89%; and `Nc1nc(Nc2ccccc2F)sc1C(=O)c1ccc(Cl)cc1`, with -5.15%; and `Cc1ccc(NC(=O)CSc2nc(=O)cc(N)n2CCc2ccccc2)cc1`, with -30%.
In the case of `CCOc1ccc(Nc2nc(-c3cccc(Cl)c3)c3c(n2)-c2ccccc2OC3)cc1`, the activity change, negative = inhibition came to 6.48%.
As for `CCOc1ccc(N(Cc2ccccc2)C(=O)c2nc(S(C)(=O)=O)ncc2Cl)cc1`, the Potency was 2.93 µM (active).
`COc1ccc(NC(=O)c2c(NC(=O)COc3ccccc3)sc3c2CCC(C)C3)cc1` (configuration not stated): the activity change, negative = inhibition was determined as 6.92%.
As to `CCOC(=O)Cc1ccc(NC(=O)n2ncc3cc(Cl)ccc32)cc1`, the Potency is 8.26 µM (active).
`O=C(Nc1ccc2oc(-c3ccc4ccccc4c3)nc2c1)c1cc(Br)ccc1Cl`: the Potency is 9.27 µM (active).
As to `Cc1ccc(CN2C(=O)C(=O)c3cc(Br)cc(C)c32)cc1`, the Potency is 9.27 µM (active).
Take `Cc1ccc(CN2C(=O)C(O)(CC(=O)c3ccc(C)cc3)c3ccccc32)cc1` (configuration not stated): the Potency is 4.65 µM (active).
As for `COc1ccc(-c2[nH]nc3nc(-c4cc(OC)c(OC)c(OC)c4)cc(C(=O)O)c23)cc1`, the activity change, negative = inhibition worked out at 15.4%.
Same read-out and setting: then `Cc1ccc(C(=O)CC2(O)C(=O)N(Cc3ccccc3)c3ccccc32)c(C)c1` (configuration not stated), with -24%; and `COc1ccc2c(c1)CCc1c(C(=O)Nc3c(C)nn(Cc4ccc(Cl)cc4)c3C)noc1-2`, with -75.9%.
As to `COc1ccc(NC(=O)C(NC(=O)/C=C\c2ccc3c(c2)OCO3)c2ccccc2)cc1` (configuration not stated), the Potency is 11.7 µM (active).
For `O=C(COc1ccc(F)cc1)Nc1ccc(Cl)c(-c2nc3ccccc3[nH]2)c1`, the activity change, negative = inhibition is -4.39%.
On to `COc1ccc(OC)c(NC(=O)c2nc(S(=O)(=O)Cc3ccc(F)cc3)ncc2Cl)c1`, for which the Potency was 2.07 µM (active).
For the molecule `CCc1ccc(NC(=O)Cn2nc(C(F)(F)F)c3c2CCCC3)cc1`, the activity change, negative = inhibition is -28%.
On the same count and under the same terms, then `Cc1cc(C)c(-c2n[nH]c3c2C(c2ccccc2F)N(Cc2ccco2)C3=O)c(O)c1` (configuration not stated), with 2.41%; and `CCOc1cc(CNc2ccc(O)cc2)cc(Cl)c1OCc1ccccc1`, with -9.52%; and `CCN(CC)CCn1c(=N)n(CCOc2ccccc2Cl)c2ccccc21`, with -149%.
For the molecule `CCOc1ccc(-c2nc(SCC(=O)c3ccccc3)n[nH]2)cc1`, the activity change, negative = inhibition is -131%.
`CCN1CCN(c2ccc(NS(=O)(=O)c3c(C)nc4sccn4c3=O)cc2Cl)CC1`: the activity change, negative = inhibition is -78.4%.
For the molecule `CS(=O)(=O)c1ncc(Cl)c(C(=O)N(Cc2ccc(Cl)cc2)Cc2ccco2)n1`, the activity change, negative = inhibition is -102%.

For the origin of these results see PubChem BioAssay AID651784 (National Center for Advancing Translational Sciences (NCATS), 2012).
